# From PubChem BioAssay AID2071 (Sanford-Burnham Center for Chemical Genomics, 2009)
# The whole screen tested about 280,000 compounds, of which about 1,700 (0.61%) were called active. No stated cut-off is given here; in the data, active means inhibition mostly above about 24% (no sharp cut-off); inactive means mostly below about 32%. The list comes from a sample in which actives are over-represented; it also holds similar structures and randomly drawn compounds.
# Test: NALP1 inflammasome inhibitors in reconstituted yeast, colorimetric, S. cerevisiae, triplicate retest (AID 2071)
# Settings: S. cerevisiae NALP1/ASC/caspase-1 growth, X-gal OD620, 72 h, stronger effect = higher value
structure (smiles),measurement,setting,value
CCCCCCCCCCCCn1ccc(=N)cc1,inhibition,at 10 µM unless noted,92.4% (active)
O=C(N/N=C/c1c(O)n(C2CC2)c(=S)[nH]c1=O)c1ccccc1,inhibition,at 10 µM unless noted,-16.2% (inactive)
COc1ccc(CNCCc2c[nH]c3ccccc23)cc1OC,inhibition,at 10 µM unless noted,-6% (inactive)
CCN1CCN(Cc2cc(OC)c3c(c2)OCO3)CC1,inhibition,at 10 µM unless noted,-2.2% (inactive)
CC(C)(C)c1ccc(OC(=O)N2CCCCC2)cc1,inhibition,at 10 µM unless noted,41% (active)
CN1CCN(C(=O)COc2ccc(C(C)(C)C)cc2Br)CC1,inhibition,at 10 µM unless noted,8.8% (inactive)
O=C(Nc1cccc(OC(=O)N2CCCCC2)c1)N1CCOCC1,inhibition,at 10 µM unless noted,-35.9% (inactive)
Cc1ccc(S(=O)(=O)N(C)c2ccc(C(=O)NCC3(N(C)C)CCCCC3)cc2)cc1,inhibition,at 10 µM unless noted,9.8% (inactive)
COc1ccc(CNCCc2ccc3c(c2)OCO3)c(OC)c1OC,inhibition,at 10 µM unless noted,30.6% (inactive)
CC(C)c1ccc(OCC(=O)N2CCCN(C)CC2)cc1,inhibition,at 10 µM unless noted,3.6% (inactive)
C=CCN1C(=O)NC(=O)/C(=C/c2ccc(OCC(=O)Nc3ccc(C)cc3)cc2)C1=O,inhibition,at 10 µM unless noted,25% (inactive)
CCN1CCN(c2nc3c(c(=O)[nH]2)CCC3)CC1,inhibition,at 10 µM unless noted,25.1% (inactive)
CN(C)/C=C(\C=[N+](C)C)c1[nH]ncc1[N+](=O)[O-],inhibition,at 10 µM unless noted,35.3% (active)
CCN(CC)C(=O)c1ccc(NC(=O)c2sccc2-c2ccccc2)cc1,inhibition,at 10 µM unless noted,1% (inactive)
O=C(N/N=C/c1c(O)n(C2CC2)c(=S)[nH]c1=O)c1ccccc1Cl,inhibition,at 10 µM unless noted,3.2% (inactive)
Clc1ccc2nc3c(c(-c4ccccc4)c2c1)CNCC3,inhibition,at 10 µM,45% (active)
same,inhibition,"triplicate retest, at 20 µM",66.3%
COc1ccc2[nH]c3c(c2c1)CCN[C@H]3C,inhibition,at 10 µM unless noted,14.7% (inactive)
COc1ccc(N=Cc2c(O)n(C)c(=O)[nH]c2=O)cc1,inhibition,at 10 µM unless noted,12.7% (inactive)
CN(c1ccccc1)c1ccc([N+](=O)[O-])c2nonc12,inhibition,at 10 µM unless noted,-7.2% (inactive)
Cc1nc2ccccc2c(=O)n1-c1ccc(Cl)cc1Cl,inhibition,at 10 µM unless noted,11.2% (inactive)
